Experimental findings from PubChem BioAssay (NCI) are described below.

Each structure is given as a SMILES string. Several values for one entry are separate records, joined by “and”; a condition that tells them apart may be missing. Identical values can stand only once. The panel holds about 83,000 compounds, 20% with a hit somewhere; the sample as a whole holds those more often.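 A percent growth of 40 corresponds to 60% growth inhibition; 0 means no net growth; -100 means all cells died. Active threshold: below 10.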 Values without a mark were called inactive.

This assay deals with NCI-H322M lung. Nature of the assay: NCI-60 one-dose screen, 48 h (100 = growth as untreated, 0 = no growth, -100 = all killed). The conditions noted are these: 10 µM unless noted.
Consider `COc1ccc(/C(C#N)=C/c2ccccn2)cc1`, for which the growth was 108% and 110%.

For the compound `O=C1OC2(c3ccccc31)c1ccc(O)c(O)c1Oc1c2ccc(O)c1O`, the growth is 109% and 130%. Consider `CC(=O)Nc1cccc2c1CCCC2`, for which the growth is 113% and 98%.

For `CN(C)c1ccc2nc3ccc(N)cc3[n+](-c3ccccc3)c2c1`, the growth was 66.1% and 40.3%. The value for `CCN(CC)CCOc1ccc(/C=N/Nc2nc3c([nH]2)c(=O)n(C)c(=O)n3C)cc1` was 109% and 94.1%; that for `O=C1CCN(Cc2ccccc2)C(=S)N1` was 92.1% and 93%; that for `CC(C)Cc1ccc(C(C)C(=O)NCc2ccc(Cn3c(=O)sn(CCCI)c3=O)cc2)cc1` (configuration not stated) was 98.2% and 59.4%.

Take `CCc1c(CC(=O)O)c2cc(C)ccc2n1Cc1ccc(Cl)cc1`: the growth was 76.3% and 280%. For `CNC(=O)c1ccc(C)c(-n2c(C)cc(OCc3ccc(F)cc3F)c(Br)c2=O)c1`, the growth was 86.3% and 92.8%. As to `O=[N+]([O-])c1ccc(-n2[nH]nnc2=S)cc1`, the growth was 92.8%. `COC(=O)/C=C/c1cc(O)c2c(c1)C(C(=O)OC)C(c1ccc(O)c(O)c1)O2` (configuration not stated): the growth is 72.7% and 55.8%. As to `COC(=O)c1nc(N)nc(C(=O)OC)c1C(=O)c1ccc(OC)cc1`, the growth was 105% and 88.1%.
